GALC G270D up = enhancers of human galactocerebrosidase G270D mutant activity in cells; 145M-Twi-hGALC-G270D cells, HMU-beta-Gal fluorescence, 48 h; Potency, µM (titrated, usually from 57.5 µM), actives largely listed as activators; actives 0.1% (n = 45,000); AID 1159614; further: nearly all actives have a fitted effect of over 65% in size
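qHTS, 1536-well; 145M-Twi-hGALC-G270D cells (WT line also made) in DMEM/F12 + 10% FBS; compound incubation on live cells; HMU-β-gal 0.1 mM final, pH 5.2, NaTC; carbonate stop; fluorescence increase = enhanced residual activity.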
NTMT1 inhibitor = blocks human N-terminal methyltransferase 1 activity | NTMT1 MTase-Glo SAH luminescence, purified enzyme | actives 2.5% (n = 59,000) | Q9BV86 | AID 1645870 | Potency, µM (titrated, usually from 114 µM), actives largely listed as inhibitors; further: nearly all actives have a fitted effect of over 65% in size
GALK inh = GALK (human) enzyme inhibition; P51570; recombinant GALK, Kinase-Glo ATP luminescence, 1 h; Potency, µM (top dose mostly 57.5 µM), actives largely listed as inhibitors; 44,000 tested, under 10 active; AID 1347072
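5 nM GALK; 35 uM ATP; 100 uM D-galactose; 20 mM HEPES pH 8.0, 5 mM MgCl2, 60 mM NaCl, 1 mM DTT, 0.01% BSA; 1 h RT; Kinase-Glo Plus luminescence.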
PTAP-TSG101 blk = blocks PTAP binding to human TSG101, validation; Fluorescence polarization, FITC-PTAP peptide/Tsg101, 20 min; Potency, µM (top dose mostly 115 µM), usual class: inhibitors; 44,000 tested, under 10 active; AID 1347069
Target sequence (Q99816 whole entry, looked up): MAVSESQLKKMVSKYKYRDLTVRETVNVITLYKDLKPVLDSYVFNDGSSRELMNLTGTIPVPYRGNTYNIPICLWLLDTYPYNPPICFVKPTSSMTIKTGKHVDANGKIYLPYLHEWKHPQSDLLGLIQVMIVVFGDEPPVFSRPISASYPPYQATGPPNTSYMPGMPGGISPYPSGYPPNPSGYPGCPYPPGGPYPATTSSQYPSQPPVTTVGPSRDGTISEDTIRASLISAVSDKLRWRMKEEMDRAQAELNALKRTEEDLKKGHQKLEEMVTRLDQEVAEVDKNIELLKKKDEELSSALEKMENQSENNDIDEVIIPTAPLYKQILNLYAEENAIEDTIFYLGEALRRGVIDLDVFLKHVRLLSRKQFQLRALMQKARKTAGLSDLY
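The Tsg101 binding domain, at 10 uM final, is mixed with compound and a FITC peptide bearing the PTAP motif (50 nM final). After 20 min at r.t., polarization is measured; actives defined by CRC class, efficacy cut-off 60% inhibition.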
B2AR arrestin ag = beta-arrestin recruitment by human beta2-adrenergic receptor ligands; AID 1347077; 44,000 tested, under 10 active; Potency, µM (highest dose often 46.1 µM), hits mostly activators; P07550; HTLA Tango cells, beta-arrestin recruitment, luciferase luminescence, 18 h
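First, Tango cells carrying beta2-AR and beta-arrestin fusions received compound up to 46 microM. After 18 hr at 37 degrees C, luciferase substrate was added for 15 minutes, then luminescence gave %Activity for curve fitting.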
FH mod = Identification of activators of human fumarate hydratase by quantitative high-throughput screening; Fumarate hydratase, mitochondrial (Homo sapiens), P07954; FH coupled MDH/diaphorase resazurin fluorescence, 15 min; Potency, µM (titrated, usually from 79.9 µM), usual class: inhibitors; actives 0.22% (n = 54,000); further: the screen sought activators but most active calls are inhibition curves; nearly all actives have a fitted effect of over 45% in size
NNMT counter = blocks human NNMT methyltransferase | shares compounds with NTMT1 inhibitor | NNMT MTase-Glo luminescence, SAH detection | Potency, µM (doses to about 57.1 µM), usual class: inhibitors | actives 10% (n = 120) | AID 1645878
A number is an active result; n = inactive; u = inconclusive; x = no result given; ! = a repeat was not active; [ ] = remark or other dose. This is one part of a sample in which hits are shown more often than they occur. The call rests on the fitted dose curve; in most records, active means well fitted curve in the direction sought with a large enough effect; inconclusive means small, poorly fitted or top-dose-only effect, or another doubt; inactive means no such curve, though single readings can be large; an effect the other way counts as inactive or inconclusive.

SMILES	GALC G270D up	NTMT1 inhibitor	GALK inh	PTAP-TSG101 blk	B2AR arrestin ag	FH mod	others
CC(C)(C)[C@]1(O)C[C@@H]2OC(=O)C[C@@]23C(=O)O[C@@H]2OC(=O)[C@@H](O)[C@]213	x	n	x	x	x	n
COc1cccc(NC(=O)c2ccc3c(=O)n4nc(Nc5ccccc5OC)sc4nc3c2)c1	n	79µM	n	n	n	n
CC1(C)CC[C@]2(NC(=O)C(C)(F)F)CC[C@]3(C)[C@H](C(=O)C=C4[C@@]5(C)C=C(C#N)C(=O)C(C)(C)[C@@H]5CC[C@]43C)[C@@H]2C1	x	n	x	x	x	x
COc1cc(O)c2c(c1)CCC[C@@H](O)[C@H](O)C(=O)/C=C\C[C@H](C)OC2=O	x	10µM	x	x	x	n
C=C[C@H]1CN2CCC1C[C@H]2[C@H](O)c1ccnc2ccccc12 (some centres undefined)	x	n	x	x	x	n
CN1C2CCC1CC(OC(=O)N1Cc3ccccc3NC1=O)C2 (centres undefined)	x	n	x	x	x	n
NCCc1c[nH]c2ccccc12	x	x	x	x	x	n
COc1ccccc1CN[C@H]1C2CCN(CC2)[C@H]1C(c1ccccc1)c1ccccc1	x	n	x	x	x	n
Cc1cc(C)cc(OCC(=O)Nc2ccc(Cl)cc2C(=O)c2ccccc2)c1	n	n	n	n	n	n
CC(N)[C@H](O)c1ccc(O)c(O)c1 (some centres undefined)	x	x	x	x	x	n
CC(=O)O[C@H]1C[C@@H](C)O[C@H]2O[C@@H]3CC4CC[C@@H]5C(CC[C@]6(C)[C@@H](C7=CC(=O)OC7)CC[C@]56O)[C@@]4(C=O)C[C@H]3O[C@]21O (some centres undefined)	x	n[12.6 µM]	x	x	x	n
OCc1nnc2n1-c1ccc(Cl)cc1C(c1ccccc1Cl)=NC2	x	n	x	x	x	n
O=P1(N(CCCl)CCCl)NCCCO1 (centres undefined)	n	35µM!	x	x	x	n
CCOC(=O)CC(SP(=S)(OC)OC)C(=O)OCC (centres undefined)	n	32µM!	x	x	x	n
C[C@H]1CCC[C@H](O)CCC/C=C/c2cc(O)cc(O)c2C(=O)O1	x	1.4µM	x	x	x	n	NNMT counter=3.5µM
CN(C)C(=S)SSC(=S)N(C)C	n	7.9µM	x	x	x	n
O=C1Nc2ccc3ncsc3c2/C1=C/c1cnc[nH]1	x	u	x	x	x	n
CCN(CC)C(=O)[C@@H]1C=C2c3cccc4[nH]cc(c34)C[C@H]2N(C)C1	n	56µM	x	x	x	n
CCCCCCCCCCCCCCCC[N+](C)(C)C	n	25µM	x	x	x	n
O=C1C(I)=CC(=C(c2cc(I)c(O)c(I)c2)c2ccccc2C(=O)O)C=C1I	n	14µM	x	x	x	u
COc1ccc2c(c1)/C(=C/c1cnc[nH]1)C(=O)N2	x	40µM	x	x	x	n
CC(C)(NC(=O)O[C@@H]1CN2CCC1CC2)c1csc(-c2ccc(F)cc2)n1	x	n	x	x	x	x
Cc1cc(C)cc(OCC(=O)Nc2ccc(-c3nc4ccccc4s3)cc2)c1	40µM	n	n	n	n	n
C=C(C)[C@@H]1CCC(C)=C[C@H]1c1c(O)cc(CCCCC)cc1O	x	n	x	x	x	u
CCC1NC(=O)C2C(Cl)C(Cl)CN2C(=O)C(CC)NC(=O)CC(c2ccccc2)NC(=O)C(CO)NC1=O (centres undefined)	x	n	x	x	x	n
SMILES	GALC G270D up	NTMT1 inhibitor	GALK inh	PTAP-TSG101 blk	B2AR arrestin ag	FH mod	others
CCCN(CCC)CCc1ccc(OC)c(OCCc2ccccc2)c1	x	n	x	x	x	n
CCCN1CCc2cc(O)cc3c2[C@H]1Cc1ccc(O)c(O)c1-3	x	x	x	x	x	14µM
CCOc1ccc(CCNC(=O)c2cc3ccccc3n2Cc2cccc(C)n2)cc1OCC	x	n	x	x	x	x
CC[n+]1c(-c2ccccc2)c2cc(N)ccc2c2ccc(N)cc21	n	28µM	x	x	x	n
Nc1cccc2c(N)cccc12	n	35µM	x	x	x	n
C[C@H](N)[C@H](O)c1ccc(O)c(O)c1	n	20µM	x	x	x	n
CC(C)[N+](C)(CCC(C(N)=O)(c1ccccc1)c1ccccc1)C(C)C	n	40µM	x	x	x	n
Nc1c(C(=O)Nc2ccc(Cl)c(C(F)(F)F)c2)sc2nc3c(cc12)N1CCC3CC1	n	n	n	n	n	n
NC(=O)CI	x	x	x	x	x	25µM

From PubChem
